Reference: PubChem BioAssay
Activity calls are given as the source filed them.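 How the source made its calls, unless noted: active means inhibition at or above 50% relative to wild type and mutant plate controls; inactive means inhibition below 50%.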

Columns and labels:
[1] = inhibitors of Chlamydomonas gravitaxis, primary screen, whole organism, Chlamydomonas reinhardtii, WT vs cilia-less mutant, absorbance, 96-well (AID 463189); conditions: OD600 absorbance, 2 days, at 10 µM, stronger effect = higher value;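 further: 0% = wild type cc124 cells in DMSO and 100% = ciliumless bld1 mutant cells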
[2] = inhibitors of TNFa-induced NFkB p65 translocation, primary screen, imaging, HUVEC, MLSMR starter and 10KST1 sets (AID 438;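 active means inhibition above 20% together with a positive visual image hit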;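 further: compound added about 3h40 before a 20 min TNFalpha stimulation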;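 on inhibition: signal is the nuclear over cytoplasmic p65 intensity ratio per well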); conditions: HUVEC TNFa-induced p65 nuclear translocation; cell count: measured here: nuclei count (cytotoxicity indicator), at 2.08 µM; inhibition: at 2 µM, stronger effect = higher value, 0% TNFa-plus-vehicle, 100% no-TNFa wells
[3] = inhibitors of E-selectin induction by TNFa, primary screen, imaging, HUVEC, immunofluorescence, MLSMR starter and 10KST1 sets (AID 487;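 active means visually confirmed hit in the image check and inhibition above 20%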;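 on inhibition: signal is fraction of cell area covered by stained E-selectin grains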;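 on nuclei count: 100% = median nuclei count of all wells on the same plate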); conditions: HUVEC TNFalpha-induced E-selectin immunofluorescence imaging, at 2 µM; inhibition: stronger effect = higher value; nuclei count: measured here: cell number, toxicity
[4] = DUSP6 inhibitors restoring Erk phosphorylation by chemical complementation, primary imaging in DUSP6-transfected HeLa (AID 609;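 active means compounds giving at least 50% inhibition in the cell-based MKP-3 phosphatase rescue imaging test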;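 on inhibition: phospho-Erk level distribution per well compared with pooled transfected vehicle control wells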); conditions: HeLa MKP-3 transfected, phospho-Erk imaging KS statistic, at 10 µM, cells stimulated with TPA for 15 min
[5] = target: Dual specificity protein phosphatase 6 (Homo sapiens) (UniProt Q16828); assay: as above; conditions: HeLa MKP-3 transfected, phospho-Erk imaging KS statistic; at 10 µM; stronger effect = higher value; cells stimulated with TPA for 15 min
Dual specificity protein phosphatase 6 (Homo sapiens), sequence (Q16828 whole entry, looked up): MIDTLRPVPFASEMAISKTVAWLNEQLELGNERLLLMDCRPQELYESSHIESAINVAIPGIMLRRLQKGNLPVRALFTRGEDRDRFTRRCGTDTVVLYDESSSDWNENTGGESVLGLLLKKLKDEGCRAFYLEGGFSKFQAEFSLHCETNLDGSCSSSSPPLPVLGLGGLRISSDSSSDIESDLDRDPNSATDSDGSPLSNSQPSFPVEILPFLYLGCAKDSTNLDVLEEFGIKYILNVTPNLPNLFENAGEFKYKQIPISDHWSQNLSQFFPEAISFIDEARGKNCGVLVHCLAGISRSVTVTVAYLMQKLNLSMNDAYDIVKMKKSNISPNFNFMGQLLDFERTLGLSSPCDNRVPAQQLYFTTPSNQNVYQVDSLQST

[6] = target: Voltage-gated potassium channel subunit beta-2 (Rattus norvegicus) (UniProt P62483); assay: KvBeta enzyme negative modulators, primary screen, biochemical, NADPH fluorescence (AID 622;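 active means fluorescence slope higher than the sample average by over 3 SD, cut at about -0.22 in these data, passing the limit was not always enough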;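 further: slope of raw intensity against log time taken from 70 to 1610 s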); conditions: recombinant KvBeta, 4-cyanobenzaldehyde reduction, at 10 µM, stronger effect = higher value
Voltage-gated potassium channel subunit beta-2 (Rattus norvegicus), sequence (P62483 whole entry, looked up): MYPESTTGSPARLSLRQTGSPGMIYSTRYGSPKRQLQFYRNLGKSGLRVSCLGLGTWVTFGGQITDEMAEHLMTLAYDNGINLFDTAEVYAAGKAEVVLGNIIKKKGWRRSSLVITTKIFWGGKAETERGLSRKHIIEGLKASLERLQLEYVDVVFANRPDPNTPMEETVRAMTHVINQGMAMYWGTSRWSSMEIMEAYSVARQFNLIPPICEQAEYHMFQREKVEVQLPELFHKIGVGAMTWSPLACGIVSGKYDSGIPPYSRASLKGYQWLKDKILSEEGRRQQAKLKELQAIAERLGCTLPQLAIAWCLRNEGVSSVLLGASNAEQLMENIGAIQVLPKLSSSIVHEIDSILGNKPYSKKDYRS

[7] = target: Voltage-gated potassium channel subunit beta-2 (Rattus norvegicus) (UniProt P62483); assay: KvBeta positive modulators, primary screen, biochemical, NADPH fluorescence (AID 623;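 active means NADPH fluorescence slope more negative than the mean of all samples by about 3 SD, 99.7% confidence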;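 further: fluorescence intensity change per second fitted from 20 to 320 s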); conditions: Recombinant KvBeta, NADPH fluorescence decrease slope, 10 min; at 10 µM; stronger effect = lower value
[8] = target: Alpha-2C adrenergic receptor (Homo sapiens) (UniProt P18825); assay: modulators of alpha2C/GIRK thallium flux, primary screen, cell-based, HEK293 alpha2C/GIRK1/2 (AID 624;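 active means fluorescence slope after compound addition differing from the mean of all screened samples at 99.7% confidence, in either direction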;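 further: slope of fluorescence ratio to pre-addition baseline per second over 15 to 24 s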); conditions: thallium flux BTC fluorescence, at 10 µM, actives lie on both sides
Alpha-2C adrenergic receptor (Homo sapiens), sequence (P18825 whole entry, looked up): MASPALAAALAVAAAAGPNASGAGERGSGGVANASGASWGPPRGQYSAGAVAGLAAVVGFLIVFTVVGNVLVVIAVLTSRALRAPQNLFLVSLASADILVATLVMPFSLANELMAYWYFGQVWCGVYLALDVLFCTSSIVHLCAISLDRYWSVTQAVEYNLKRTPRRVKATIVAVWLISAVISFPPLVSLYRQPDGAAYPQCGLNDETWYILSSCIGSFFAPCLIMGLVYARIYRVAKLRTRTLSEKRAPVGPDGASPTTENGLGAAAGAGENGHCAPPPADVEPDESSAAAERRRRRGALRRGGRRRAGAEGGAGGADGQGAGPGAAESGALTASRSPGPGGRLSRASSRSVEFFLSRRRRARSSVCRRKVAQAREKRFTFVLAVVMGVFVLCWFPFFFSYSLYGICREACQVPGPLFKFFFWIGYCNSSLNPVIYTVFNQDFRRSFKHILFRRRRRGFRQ

[9] = inhibitors of larval lipid processing in zebrafish, primary screen, whole organism, PED6 fluorescence, gall bladder and intestine (AID 686;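 active means a full or partial loss of lipid-probe fluorescence in the fish gall bladder, intestine or both, judged by eye; inactive means no fluorescence loss, or compound toxic to the fish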;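 further: larvae 5 to 7 days old with five fish per well; signal comes from phospholipase A2 cleavage of quenched PED6 carried via bile; overnight exposure to compound and PED6 before scoring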); conditions: Zebrafish larvae PED6 lipid processing, fluorescence scoring; screened at 20 µM (by protocol)
[10] = inhibitors of Sendai virus-induced IRF3 signaling, primary screen, TLR/RLR signaling modifier project, cell-based, Sendai virus stimulus, luciferase, 10K MLSCN set (AID 602276;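 active means inhibition at or above 50% at 10 µM; inactive means inhibition below 50%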;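 further: firefly luciferase from ISG56 promoter only with Renilla not read in this screen; 0% = Sendai virus plus DMSO and 100% = medium plus DMSO without virus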); conditions: HEK293 RL24 IRF3 luciferase reporter, at 10 µM, stronger effect = higher value
[11] = inhibitors of poly I:C-induced TLR3 signaling, primary screen, cell-based, poly I:C stimulus, luciferase, 10K MLSCN set (AID 602277;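 active means inhibition of the reporter signal at or above 50%; inactive means inhibition below 50%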); conditions: HEK293-TLR3 RL24 IRF3 luciferase reporter, at 10 µM, stronger effect = higher value
[12] = measured here: cell density z-score
[13] = measured here: nuclear c-Myc green intensity z-score
[14] = measured here: nuclear pErk red intensity z-score, stronger effect = higher value

Compound: CC1C(=O)N(C)C(=O)c2nc[nH]c21 (stereo not given)
- inhibition [1]: 7.36% (inactive)

Compound: CCCN(CCC)CCc1cccc2c1CC(=O)N2
- inhibition [1]: 4.03% (inactive)

Compound: COC1(C2=NCCN2)COc2ccccc2O1 (stereo not given)
- inhibition [1]: 7.5% (inactive)

Compound: CCn1cc(C(=O)O)c(=O)c2ccc(C)nc21
- cell count [2]: 578
- inhibition [2]: -2.8% (inactive)
- inhibition [3]: -83.2% (inactive)
- nuclei count [3]: 111%
- z-score [4, 12]: 2.22
- z-score [4, 13]: -0.0952
- z-score [4, 14]: 0.302
- inhibition [5]: 5.42% (inactive)
- fluorescence slope [6]: -0.455 (inactive)
- NADPH fluorescence slope [7]: -3.9e-05 (inactive)
- slope [8]: 0.00465 (inactive)
- outcome [9]: inactive
- inhibition [10]: 15.8% (inactive)
- inhibition [11]: 40.1% (inactive)

Compound: CC1(C)CCC=[N+]1[O-]
- inhibition [1]: 0.394% (inactive)

Compound: CN(C)CC/C=C1\c2ccccc2COc2ccccc21
- inhibition [1]: 6.63% (inactive)

Compound: O=C(O)C1=CCCNC1
- inhibition [1]: 5.21% (inactive)

Compound: O=Nc1c(-c2c(O)[nH]c3ccccc23)[nH]c2ccccc12
- inhibition [1]: 1.78% (inactive)

Compound: CCCCCCCC/C=C\CCCCCCCC(=O)NCCO
- inhibition [1]: -7.05% (inactive)

Compound: Oc1cc2c(c(Cl)c1O)CCNCC2c1ccccc1 (stereo not given)
- inhibition [1]: 6.8% (inactive)

Compound: CNC[C@H](O)c1ccc(O)c(O)c1
- inhibition [1]: 1.9% (inactive)

Compound: COc1ccccc1NC(=O)Nc1nc(-c2cccnc2)nc2ccccc12
- inhibition [1]: -0.831% (inactive)

Compound: CC(C)[N+]1(C)[C@@H]2CC[C@H]1CC(OC(=O)C(CO)c1ccccc1)C2 (stereo not given in full)
- cell count [2]: 466
- inhibition [2]: -3.8% (inactive)
- inhibition [3]: -89.2% (inactive)
- nuclei count [3]: 94.7%
- z-score [4, 12]: 1.04
- z-score [4, 13]: -0.0729
- z-score [4, 14]: -1.49
- inhibition [5]: 25.7% (inactive)
- fluorescence slope [6]: -0.497 (inactive)
- NADPH fluorescence slope [7]: -5.7e-05 (inactive)
- slope [8]: 0.00449 (inactive)
- inhibition [10]: -5.72% (inactive)
- inhibition [11]: 28.4% (inactive)

Compound: N=C(N)SCCc1cnc[nH]1
- inhibition [1]: 2% (inactive)

Compound: COc1cc(OC)c(/C=C2/C(=O)Nc3ccccc32)c(OC)c1
- inhibition [1]: 6.51% (inactive)

Compound: Cc1ccc(OCC(O)C(C)NC(C)C)c2c1CCC2 (stereo not given)
- inhibition [1]: -3.42% (inactive)

Compound: NC(=NCCC[C@H](N)C(=O)O)NO
- inhibition [1]: -1.45% (inactive)

Compound: N[C@@H](CC(=O)O)C(=O)O
- inhibition [1]: 4.32% (inactive)

Compound: NCCCCCC(=O)O
- inhibition [1]: 3.27% (inactive)

Compound: CC1=C(C(=O)O)N2C(=O)[C@@H](NC(=O)C(N)c3ccccc3)[C@H]2SC1 (stereo not given in full)
- inhibition [1]: -0.964% (inactive)

Compound: CC(C)(Oc1ccc(C2CC2(Cl)Cl)cc1)C(=O)O (stereo not given)
- inhibition [1]: 1.41% (inactive)

Compound: CCN(CC)CCOCCOC(=O)C1(c2ccccc2)CCCC1
- inhibition [1]: 5.28% (inactive)

Compound: CC(CCc1ccc(O)cc1)NCCc1ccc(O)c(O)c1 (stereo not given)
- inhibition [1]: -1.59% (inactive)

Compound: Oc1ccc(C2CNCc3sccc32)cc1O (stereo not given)
- inhibition [1]: 10.1% (inactive)

Compound: Cn1c(=O)c2c(nc(/C=C/c3cccc(Cl)c3)n2C)n(C)c1=O
- inhibition [1]: 18.1% (inactive)

Compound: Cc1ccc(C(=O)O[C@H](C(=O)O)[C@H](OC(=O)c2ccc(C)cc2)C(=O)O)cc1 (tested in a mixture with another compound)
- inhibition [1]: 5.96% (inactive)

Compound: N=C(N)SCCN
- inhibition [1]: -11.5% (inactive)

Compound: CNC(=O)[C@H]1O[C@@H](n2cnc3c(N)ncnc32)C(O)[C@H]1O (stereo not given in full)
- inhibition [1]: 1.69% (inactive)

Compound: NC(=O)c1cc[n+](CC2=C(C(=O)O)N3C(=O)[C@@H](NC(=O)[C@@H](c4ccccc4)S(=O)(=O)[O-])[C@H]3SC2)cc1
- inhibition [1]: -6.94% (inactive)

Compound: CN1CCN(C2Cc3ccccc3Sc3ccc(Cl)cc32)CC1 (stereo not given)
- inhibition [1]: 30.5% (inactive)
